From PubChem BioAssay (EPA / NIEHS) come the findings set out here.

Assay [1] is described as follows: ATG_NFI_CIS: Attagene CIS-FACTORIAL HepG2 Assay for human Nuclear Factor I (NFI) (AID 2282989). The following applies: HepG2 cis-regulatory reporter, NFI response element transcription; actives raise or lower the signal. In outline: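 HepG2, transient MRTU, 24 h exposure; RNA→cDNA→PCR→FAM label→HpaI→CE fluorescence. Bidirectional fit, DMSO = baseline.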
Assay [2] concerns the target Myc proto-oncogene protein (Homo sapiens) (UniProt P01106). Briefly: ATG_Myc_CIS: Attagene CIS-FACTORIAL HepG2 Assay for human Myelocytomatosis (Myc) Proto-Oncogene Transcription Factor (AID 2282990). As to conditions: HepG2, Attagene cis-reporter transcription factor activity; actives raise or lower the signal. A digest of the protocol: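 Cells of the HepG2 human liver line bear multiple cis-driven reporter transcription units. Reporter mRNA after 24 h exposure is reverse-transcribed, amplified, labelled and resolved by capillary electrophoresis, with gain- or loss-of-signal fitting relative to DMSO.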

Assay [3] can be described thus: ATG_NF_kB_CIS: Attagene CIS-FACTORIAL HepG2 Assay for human Nuclear Factor Kappa B (NF-kB) (AID 2282991). As to conditions: HepG2 Attagene cis-factorial NF-kB reporter mRNA; actives raise or lower the signal. A digest of the protocol:
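HepG2, transient multi-reporter transfection, cis promoter elements (endogenous TFs). 24 h exposure. Total RNA → RT → PCR → 6-FAM label → HpaI → CE. Gain/loss vs DMSO.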

Assay [4] can be described thus: ATG_NRF2_ARE_CIS: Attagene CIS-FACTORIAL HepG2 Assay for human Nuclear Factor Erythroid 2 Related Factor 2 (NFR2) response to Antioxidant Response Elements (ARE) (AID 2282992).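 As to AC50: reporter mRNA level measured by RT-PCR and capillary electrophoresis fluorescence.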 The following applies: HepG2 Attagene ARE/NRF2 reporter, transcription factor activity; actives raise or lower the signal. A digest of the protocol:
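Multiplexed reporter mRNA profiling in HepG2 after a 24 h chemical exposure. Curves fitted in both directions relative to DMSO negative control.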

The nature of assay [5]: ATG_Oct_MLP_CIS: Attagene CIS-FACTORIAL HepG2 Assay for human Octamer-Binding Transcription Factor (Oct) (AID 2282993). As to conditions: HepG2 Attagene cis-factorial Oct reporter, mRNA; actives raise or lower the signal. A digest of the protocol:
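Multiplexed cis-reporter assay in human liver HepG2 cells, 24 h incubation. Reporter RNA amplified and labelled, then resolved by capillary electrophoresis; DMSO serves as negative control and baseline.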

Assay [6] addresses Cellular tumor antigen p53 (Homo sapiens) (UniProt P04637). In words: ATG_p53_CIS: Attagene CIS-FACTORIAL HepG2 Assay for human p53 Transcription Factor (AID 2282994). The following applies: HepG2 p53 cis-element reporter, Attagene mRNA; actives raise or lower the signal. In outline:
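Multiplexed reporter mRNA assay in human HepG2 liver cells; cis-regulated units report endogenous factor activity. Values come from bidirectional curve fitting against DMSO negative control after 24 h treatment.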

Assay [7] concerns the target human Peroxisome Proliferator-activated Receptor alpha (PPARa), PPARA (gene 5465) (UniProt Q07869). Briefly: ATG_PPARa_TRANS: Attagene TRANS-FACTORIAL HepG2 Assay for human Peroxisome Proliferator-activated Receptor alpha (PPARa) (AID 2283001; active = hit-call score of the fitted dose curve at least 0.9, where 1 is the maximum;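 as to AC50: potency for gain of reporter signal over DMSO so agonist or activator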). In outline:
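Read-out is fluorescence of reporter cDNA fragments resolved by capillary electrophoresis after RT-PCR. Human HepG2 liver cells carried transfected PPARa-Gal4 chimera and GAL4-UAS reporter units, treated 24 h; activity scored as increase over DMSO.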

The target of assay [8] is human Peroxisome Proliferator-activated Receptor delta (PPARd), PPARD (gene 5467) (UniProt Q03181). In words: ATG_PPARd_TRANS: Attagene TRANS-FACTORIAL HepG2 Assay for human Peroxisome Proliferator-activated Receptor delta (PPARd) (AID 2283002; active = hit-call score of the fitted dose curve at least 0.9, where 1 is the maximum). A digest of the protocol: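 Cell-based TRANS reporter: HepG2, transient MRTU transfection, 24 h exposure. Readout = reporter mRNA (RT-PCR/CE, 6-FAM). Gain-of-signal fit vs DMSO control.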

Assay [9] concerns the target Retinoic acid receptor alpha (Homo sapiens) (UniProt P10276). Briefly: ATG_RARa_TRANS: Attagene TRANS-FACTORIAL HepG2 Assay for human Retinoic Acid Receptor alpha (RARa) (AID 2283005; active = hit-call score of the fitted dose curve at least 0.9, where 1 is the maximum). In outline: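 Reporter transcripts, measured by RT-PCR with fluorescent labeling and capillary electrophoresis after 24 h dosing, reflect activity of an exogenous human RARa–GAL4 fusion in transiently transfected HepG2. Fitted for increase relative to DMSO.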

In assay [10] the target is Nuclear receptor subfamily 1 group I member 2 (Homo sapiens) (UniProt O75469). In words: ATG_PXR_TRANS: Attagene TRANS-FACTORIAL HepG2 Assay for human Pregnane X Receptor (PXR) (AID 2283008; active = hit-call score of the fitted dose curve at least 0.9, where 1 is the maximum). A digest of the protocol:
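Measures mRNA induction of a GAL4-UAS-driven reporter in human HepG2 cells transiently expressing PXR fused to Gal4, following 24 h treatment. DMSO served as negative control and baseline.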

The target in assay [11] is human Retinoic Acid Receptor gamma (RARg), RARG (gene 5916) (UniProt P13631). In words: ATG_RARg_TRANS: Attagene TRANS-FACTORIAL HepG2 Assay for human Retinoic Acid Receptor gamma (RARg) (AID 2283009; active = hit-call score of the fitted dose curve at least 0.9, where 1 is the maximum). A digest of the protocol:
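Transient transfection of HepG2 with multi-reporter constructs, then 24 h chemical treatment. Total RNA isolated, reverse-transcribed, PCR-amplified, fluorescently labelled and resolved by capillary electrophoresis; activity scored as mRNA induction versus DMSO.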

Assay [12] in a line: BSK_3C_TissueFactor: BioMAP Diversity Plus: 3C Assay for Tissue Factor Biomarker Activity (AID 2282997). The following applies: BioMAP 3C HUVEC, tissue factor biomarker readout; actives raise or lower the signal. In outline:
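Endothelial monolayers (human umbilical vein, primary) are dosed, incubated 24 h, and assayed for Tissue Factor by ELISA; DMSO serves as negative control for bidirectional fitting.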

Assay [13] can be described thus: BSK_3C_uPAR: BioMAP Diversity Plus: 3C Assay for Urokinase-type plasminogen activator receptor (uPAR) Biomarker Activity (AID 2282998). The following applies: BioMAP 3C HUVEC, uPAR biomarker ELISA; actives raise or lower the signal. In outline: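 Dose primary human umbilical vein endothelial cells, incubate 24 h, measure cell-surface uPAR by ELISA, then fit the signal in both directions against the DMSO negative control.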
(An ELISA detects its analyte on a solid surface through an enzyme-linked reagent.)

A short description of assay [14]: BSK_3C_VCAM1: BioMAP Diversity Plus: 3C Assay for Vascular cell adhesion molecule 1 (VCAM1) Biomarker Activity (AID 2282999). As to conditions: BioMAP 3C HUVEC, VCAM1 ELISA, cytokine-stimulated; actives raise or lower the signal. In outline:
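Endothelial cells from human umbilical vein are treated with test chemical. At 24 h, VCAM-1 is measured by ELISA, and responses in either direction are fitted relative to DMSO.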

The nature of assay [15]: BSK_4H_Eotaxin3: BioMAP Diversity Plus: 4H Assay for Eotaxin 3 Biomarker Activity (AID 2283000).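 Also: CCL26 protein level quantified by ELISA in parallel with SRB cytotoxicity check.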 The following applies: primary human endothelial cells (HUVEC); actives raise or lower the signal. In outline: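 ELISA quantitation of CCL26 (Eotaxin-3) protein from chemically dosed human vascular endothelial cells at 24 h; increases and decreases both scored relative to DMSO-treated baseline.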

Read-out in assay [16]: Intercellular Adhesion Molecule 1 (ICAM1), ICAM1 (gene 3383)
Briefly: BSK_3C_ICAM1: BioMAP Diversity Plus: 3C Assay for Intercellular Adhesion Molecule 1 (ICAM1) Biomarker Activity (AID 2283003). As to conditions: primary human endothelial cells (HUVEC); actives raise or lower the signal. In outline: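 ICAM-1 levels measured by ELISA after HUVEC cultures in the 3C system had been dosed for 24 h. Gain or loss of signal relative to DMSO was fitted in both directions.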

Assay [17] can be described thus: BSK_3C_Proliferation: Cell Proliferation Assessment in the BioMAP Diversity Plus: 3C Assay (AID 2283006). As to conditions: primary human endothelial cells (HUVEC). A digest of the protocol: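 Read-out is total protein by SRB absorbance at 560 nm, taken as a proxy for relative cell number. Primary human umbilical vein endothelium cultured below confluence was dosed for 48 h, TCA-fixed and SRB-stained; curves were fitted bidirectionally versus DMSO.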

For assay [18], the target named is human RAR-related Orphan Receptor beta (RORb), RORB (gene 6096) (UniProt Q92753). In words: ATG_RORb_TRANS: Attagene TRANS-FACTORIAL HepG2 Assay for human RAR-related Orphan Receptor beta (RORb) (AID 2283010; active = hit-call score of the fitted dose curve at least 0.9, where 1 is the maximum). In outline:
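Readout is reporter-gene mRNA induction, detected as fluorescence after RT-PCR and capillary electrophoresis, fitted for gain of signal against DMSO controls. Transiently transfected HepG2 liver cells carrying GAL4-UAS reporter constructs were treated for 24 hours.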

Assay [19] deals with Peroxisome proliferator-activated receptor gamma (Homo sapiens) (UniProt P37231). Briefly: ATG_PPARg_TRANS: Attagene TRANS-FACTORIAL HepG2 Assay for human Peroxisome Proliferator-activated Receptor-gamma (PPARg) (AID 2283007; active = hit-call score of the fitted dose curve at least 0.9, where 1 is the maximum). A digest of the protocol:
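Multiplexed reporter transcription units in HepG2, 24 h dosing, reporter transcripts quantified by fluorescent RT-PCR and capillary electrophoresis. Increase over DMSO scored.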

Assay [20] has as its target human Retinoic Acid Receptor beta (RARb), RARB (gene 5915) (UniProt P10826). Briefly: ATG_RARb_TRANS: Attagene TRANS-FACTORIAL HepG2 Assay for human Retinoic Acid Receptor beta (AID 2283004; active = hit-call score of the fitted dose curve at least 0.9, where 1 is the maximum). In outline: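 Fluorescent capillary-electrophoresis detection of GAL4-UAS reporter mRNA defines the endpoint, with induction over DMSO-treated wells scored as activity. Transiently transfected human hepatoma HepG2 cells expressing exogenous NR–Gal4 proteins are exposed to test chemicals for 24 h.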

Molecules are shown by their SMILES. Records with an inconclusive call do not appear. Active and inactive are the calls of the source. The calls were made as follows, unless noted: active = hit-call score of the fitted dose curve at least 0.9, where 1 is the maximum; inactive = score below 0.9.

Chain of human RAR-related Orphan Receptor beta (RORb), RORB (gene 6096) (Q92753 whole entry, looked up, the tested form may be a part): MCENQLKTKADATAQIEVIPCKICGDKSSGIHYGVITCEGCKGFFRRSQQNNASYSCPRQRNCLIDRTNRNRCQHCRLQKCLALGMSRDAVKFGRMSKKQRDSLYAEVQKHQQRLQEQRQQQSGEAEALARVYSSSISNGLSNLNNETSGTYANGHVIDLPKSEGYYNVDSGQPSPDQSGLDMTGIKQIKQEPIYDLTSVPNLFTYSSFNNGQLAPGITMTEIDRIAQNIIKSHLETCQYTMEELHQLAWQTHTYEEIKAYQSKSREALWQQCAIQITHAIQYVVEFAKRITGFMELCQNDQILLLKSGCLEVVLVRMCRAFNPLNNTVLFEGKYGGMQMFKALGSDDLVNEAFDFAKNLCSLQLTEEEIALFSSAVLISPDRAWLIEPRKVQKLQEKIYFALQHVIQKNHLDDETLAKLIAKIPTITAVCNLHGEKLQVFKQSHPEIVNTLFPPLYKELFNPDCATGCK
Chain of Peroxisome proliferator-activated receptor gamma (Homo sapiens) (P37231 whole entry, looked up): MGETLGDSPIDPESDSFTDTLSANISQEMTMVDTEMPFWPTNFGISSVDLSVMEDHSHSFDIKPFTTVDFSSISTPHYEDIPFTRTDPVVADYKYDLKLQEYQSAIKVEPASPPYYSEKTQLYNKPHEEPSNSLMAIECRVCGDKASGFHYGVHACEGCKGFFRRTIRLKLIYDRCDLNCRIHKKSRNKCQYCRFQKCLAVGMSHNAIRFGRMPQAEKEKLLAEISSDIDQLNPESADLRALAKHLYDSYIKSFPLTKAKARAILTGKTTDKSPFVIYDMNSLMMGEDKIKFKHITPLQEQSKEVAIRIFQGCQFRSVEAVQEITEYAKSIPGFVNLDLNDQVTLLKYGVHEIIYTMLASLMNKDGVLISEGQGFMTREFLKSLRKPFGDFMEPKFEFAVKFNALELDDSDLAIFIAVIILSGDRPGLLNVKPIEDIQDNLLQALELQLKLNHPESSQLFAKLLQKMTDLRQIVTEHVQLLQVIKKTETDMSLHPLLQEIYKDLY
Chain of Retinoic acid receptor alpha (Homo sapiens) (P10276 whole entry, looked up, the tested form may be a part): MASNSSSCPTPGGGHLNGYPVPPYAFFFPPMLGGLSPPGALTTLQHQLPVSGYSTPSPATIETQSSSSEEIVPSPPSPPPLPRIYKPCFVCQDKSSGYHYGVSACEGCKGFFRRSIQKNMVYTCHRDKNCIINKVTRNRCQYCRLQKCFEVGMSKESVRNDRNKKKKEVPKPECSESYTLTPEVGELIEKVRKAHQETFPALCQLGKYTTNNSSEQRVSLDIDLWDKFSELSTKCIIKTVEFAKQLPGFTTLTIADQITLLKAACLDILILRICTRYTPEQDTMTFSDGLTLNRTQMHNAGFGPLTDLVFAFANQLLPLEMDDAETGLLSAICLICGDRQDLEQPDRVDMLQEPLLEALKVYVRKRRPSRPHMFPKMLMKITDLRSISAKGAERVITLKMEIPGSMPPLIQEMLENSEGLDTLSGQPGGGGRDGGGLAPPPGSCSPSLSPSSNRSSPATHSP
Chain of Myc proto-oncogene protein (Homo sapiens) (P01106 whole entry, looked up): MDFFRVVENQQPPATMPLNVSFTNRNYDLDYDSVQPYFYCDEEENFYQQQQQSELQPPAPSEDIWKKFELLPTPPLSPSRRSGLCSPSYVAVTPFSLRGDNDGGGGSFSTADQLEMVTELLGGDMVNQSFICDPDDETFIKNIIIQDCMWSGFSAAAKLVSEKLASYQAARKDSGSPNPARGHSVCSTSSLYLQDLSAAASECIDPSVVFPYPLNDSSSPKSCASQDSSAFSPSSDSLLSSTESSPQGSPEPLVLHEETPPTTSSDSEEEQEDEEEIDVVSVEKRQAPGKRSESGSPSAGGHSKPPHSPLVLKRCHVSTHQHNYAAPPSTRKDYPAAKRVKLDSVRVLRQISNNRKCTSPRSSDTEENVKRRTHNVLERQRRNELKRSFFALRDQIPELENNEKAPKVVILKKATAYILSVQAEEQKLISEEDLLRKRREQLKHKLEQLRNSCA
Chain of Nuclear receptor subfamily 1 group I member 2 (Homo sapiens) (O75469 whole entry, looked up, the tested form may be a part): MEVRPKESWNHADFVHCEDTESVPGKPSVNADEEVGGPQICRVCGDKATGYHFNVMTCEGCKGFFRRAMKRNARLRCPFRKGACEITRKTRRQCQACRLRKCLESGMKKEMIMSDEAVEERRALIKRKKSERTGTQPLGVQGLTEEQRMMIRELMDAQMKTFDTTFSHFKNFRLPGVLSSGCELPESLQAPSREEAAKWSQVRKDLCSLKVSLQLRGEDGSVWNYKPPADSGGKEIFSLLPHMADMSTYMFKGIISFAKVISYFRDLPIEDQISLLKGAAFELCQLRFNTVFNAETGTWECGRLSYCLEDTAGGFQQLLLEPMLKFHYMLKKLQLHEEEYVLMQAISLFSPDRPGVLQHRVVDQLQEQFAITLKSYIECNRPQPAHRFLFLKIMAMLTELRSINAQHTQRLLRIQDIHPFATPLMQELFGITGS
Chain of human Peroxisome Proliferator-activated Receptor alpha (PPARa), PPARA (gene 5465) (Q07869 whole entry, looked up, the tested form may be a part): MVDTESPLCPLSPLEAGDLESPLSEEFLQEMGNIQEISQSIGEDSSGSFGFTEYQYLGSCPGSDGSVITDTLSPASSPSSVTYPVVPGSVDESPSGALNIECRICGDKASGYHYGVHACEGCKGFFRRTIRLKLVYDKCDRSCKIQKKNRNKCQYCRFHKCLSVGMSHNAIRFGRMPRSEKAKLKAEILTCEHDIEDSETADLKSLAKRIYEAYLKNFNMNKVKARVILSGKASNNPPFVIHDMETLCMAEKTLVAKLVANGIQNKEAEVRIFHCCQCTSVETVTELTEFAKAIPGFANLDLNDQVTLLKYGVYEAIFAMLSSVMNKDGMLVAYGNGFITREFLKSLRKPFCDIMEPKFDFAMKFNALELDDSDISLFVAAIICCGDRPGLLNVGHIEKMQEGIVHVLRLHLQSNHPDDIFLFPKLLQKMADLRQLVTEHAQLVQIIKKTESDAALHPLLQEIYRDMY
Chain of Cellular tumor antigen p53 (Homo sapiens) (P04637 whole entry, looked up): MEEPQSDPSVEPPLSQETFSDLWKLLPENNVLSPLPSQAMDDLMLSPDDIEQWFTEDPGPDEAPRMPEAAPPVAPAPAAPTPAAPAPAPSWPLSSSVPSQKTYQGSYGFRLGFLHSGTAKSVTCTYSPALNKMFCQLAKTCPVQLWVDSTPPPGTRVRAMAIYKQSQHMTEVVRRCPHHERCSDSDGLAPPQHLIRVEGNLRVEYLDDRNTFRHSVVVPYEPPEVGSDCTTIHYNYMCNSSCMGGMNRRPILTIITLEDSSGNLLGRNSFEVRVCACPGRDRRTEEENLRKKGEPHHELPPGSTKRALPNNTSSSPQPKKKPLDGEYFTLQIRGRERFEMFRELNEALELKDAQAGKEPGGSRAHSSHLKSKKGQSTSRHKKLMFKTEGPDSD
Chain of human Retinoic Acid Receptor beta (RARb), RARB (gene 5915) (P10826 whole entry, looked up, the tested form may be a part): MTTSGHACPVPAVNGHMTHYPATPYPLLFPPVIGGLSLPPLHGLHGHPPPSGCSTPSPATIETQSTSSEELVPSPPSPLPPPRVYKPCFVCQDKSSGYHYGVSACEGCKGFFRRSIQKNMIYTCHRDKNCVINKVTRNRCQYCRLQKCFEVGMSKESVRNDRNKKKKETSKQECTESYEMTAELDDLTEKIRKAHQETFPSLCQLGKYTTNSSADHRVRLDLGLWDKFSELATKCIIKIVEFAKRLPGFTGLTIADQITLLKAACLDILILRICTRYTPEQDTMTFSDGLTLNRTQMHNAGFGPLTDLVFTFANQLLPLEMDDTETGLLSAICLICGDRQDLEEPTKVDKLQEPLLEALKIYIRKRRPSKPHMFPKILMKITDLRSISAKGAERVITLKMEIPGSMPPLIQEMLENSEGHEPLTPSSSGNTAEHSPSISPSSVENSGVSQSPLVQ
Chain of human Peroxisome Proliferator-activated Receptor delta (PPARd), PPARD (gene 5467) (Q03181 whole entry, looked up): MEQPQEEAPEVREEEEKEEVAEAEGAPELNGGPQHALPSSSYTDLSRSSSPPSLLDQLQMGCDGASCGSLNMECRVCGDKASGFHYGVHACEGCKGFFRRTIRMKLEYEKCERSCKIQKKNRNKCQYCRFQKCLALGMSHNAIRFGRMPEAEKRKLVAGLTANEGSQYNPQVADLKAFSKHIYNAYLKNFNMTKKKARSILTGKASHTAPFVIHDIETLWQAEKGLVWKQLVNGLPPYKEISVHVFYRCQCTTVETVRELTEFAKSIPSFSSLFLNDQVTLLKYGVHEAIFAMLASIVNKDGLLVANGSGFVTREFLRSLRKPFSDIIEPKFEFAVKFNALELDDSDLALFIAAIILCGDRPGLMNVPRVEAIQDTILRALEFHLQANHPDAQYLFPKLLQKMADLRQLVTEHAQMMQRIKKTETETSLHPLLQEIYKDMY
Chain of human Retinoic Acid Receptor gamma (RARg), RARG (gene 5916) (P13631 whole entry, looked up): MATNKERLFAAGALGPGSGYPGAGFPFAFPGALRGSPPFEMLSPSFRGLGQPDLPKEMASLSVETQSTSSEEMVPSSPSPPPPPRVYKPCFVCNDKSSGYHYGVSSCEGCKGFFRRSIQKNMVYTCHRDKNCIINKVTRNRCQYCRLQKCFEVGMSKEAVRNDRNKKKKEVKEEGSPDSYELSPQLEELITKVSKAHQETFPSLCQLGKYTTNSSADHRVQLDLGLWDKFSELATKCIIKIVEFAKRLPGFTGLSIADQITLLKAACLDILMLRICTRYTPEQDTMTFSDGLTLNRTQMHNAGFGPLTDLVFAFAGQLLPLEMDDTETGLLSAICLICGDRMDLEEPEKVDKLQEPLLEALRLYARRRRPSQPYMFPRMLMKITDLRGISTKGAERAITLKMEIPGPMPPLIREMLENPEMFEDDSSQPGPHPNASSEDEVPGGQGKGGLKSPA

Take `COc1cc(C)ccc1C(C)C`: the compound was called inactive in assay [1], in assay [2], in assay [3], in [4], in assay [5] and in assay [6]. The outcome in assay [7], in assay [8], in assay [9], in assay [10] and in assay [11] was inactive.

As to `O=C1CCCN1CCO`, the outcome in assay [1], in assay [2], in assay [3], in assay [4], in [5] and in [6] was inactive. Further, the outcome in assay [12], in assay [13], in [14], in assay [15], in assay [16] and in assay [17] was inactive. In addition, in assay [18], the compound was called inactive.

As usually defined, the AC50 is the concentration giving half of the maximal activity seen. On to `CN(C)c1ccc(N=Nc2ccccc2C(=O)O)cc1`, for which the result in [1], in assay [2], in assay [3] and in assay [8] was inactive. In addition, the AC50 is 4.76 µM (active) in assay [4]; 23.3 µM (active) in assay [5]; 66.4 µM (active) in assay [6]; 23.2 µM (active) in assay [7]; 27.5 µM (active) in assay [19].

Consider `O=C(O)CC(C(=O)O)C(CC(=O)O)C(=O)O` (configuration not stated), for which the outcome in [1], in [2], in assay [3], in [4], in assay [5] and in assay [6] was inactive. The call in assay [7], in assay [8], in [19], in [10] and in [11] was inactive.

In the case of `CCO[Si](C)(OCC)OCC`, the outcome in assay [1], in assay [2], in assay [3], in [4], in assay [5] and in [6] was inactive. Besides, the result in assay [12], in assay [13], in [14], in [15], in assay [8] and in [16] was inactive. The outcome in [17], in [10] and in [18] was inactive.

As for `Nc1ccc(N=Nc2ccccc2)c(N)n1`, the compound was called inactive in [1], in [2], in assay [3], in assay [6], in assay [8] and in [9]. The compound was classed as inactive in [10] and in assay [11]. The AC50 in [4] is 15.3 µM (active); in assay [5] it was 69.7 µM (active); in assay [7], 44.6 µM (active); in assay [19], 59.4 µM (active).

`COCC(C)N` (configuration not stated): the outcome in [1], in assay [2], in assay [3], in [4], in assay [5] and in [6] was inactive. For the same compound, the compound was called inactive in assay [7], in assay [8], in assay [20], in assay [19] and in assay [10].

Regarding `CC(=O)[C@H]1[C@H](C#N)C[C@H]2[C@@H]3CC=C4C[C@@H](O)CC[C@]4(C)[C@H]3CC[C@@]21C`, the compound was classed as inactive in assay [1], in [2], in [3], in assay [4], in assay [5] and in [6]. The outcome in assay [7], in assay [8], in [20] and in [18] was inactive.

`COC(=O)/C=C/C(C)=C\C=C\C(C)=C\C=C\C=C(C)\C=C\C=C(C)\C=C\C(=O)O`: the outcome in [1], in assay [2], in assay [3], in assay [5], in assay [6] and in assay [7] was inactive. Further, the call in [8], in [10] and in assay [18] was inactive. Besides, the results for the AC50 in assay [4] and in [19] were 67.9 µM (active) and 27.9 µM (active), respectively.

`CCOc1nc(F)cc2nc(S(=O)(=O)Nc3c(Cl)cccc3C(=O)OC)nn12`: the result in assay [1], in [2], in assay [3], in assay [5], in assay [6] and in assay [12] was inactive. Moreover, the outcome in assay [13], in assay [14], in assay [15], in assay [7], in assay [8] and in assay [16] was inactive. Besides, the compound was called inactive in [20], in assay [9], in assay [17] and in assay [11]. The AC50 is 27 µM (active) in assay [4], 46.2 µM (active) in assay [19] and 7.06 µM (active) in assay [10].
